Bioassay records deposited in PubChem by National Center for Advancing Translational Sciences (NCATS).
IP6K1 inh = IP6K1 kinase inhibition; Q92551; IP6K1 kinase, ADP-Glo luminescence, 2 h; hits give low values; activity change, % (series mostly up to about 58 µM); 0.81% of 140,000 active; AID 1645851; in the data active means activity change below about -25%
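ADP-Glo luminescence measures ADP made by human IP6K1 during a 2 h RT reaction with ATP/IP6 (mix at 1.3 mM/130 uM); top library doses 57.5 and 19.1 uM final.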
KDM5B inhibitor = inhibitors of human KDM5B histone demethylase; AID 1347165; 2.6% of 220,000 active; Q9UGL1; KDM5B demethylase, FDH-coupled NADH fluorescence (FDH is formaldehyde dehydrogenase); Potency, µM (doses to about 57.7 µM), hits mostly inhibitors; further: nearly all actives have a fitted effect of over 70% in size
Target sequence (Q9UGL1 whole entry, looked up): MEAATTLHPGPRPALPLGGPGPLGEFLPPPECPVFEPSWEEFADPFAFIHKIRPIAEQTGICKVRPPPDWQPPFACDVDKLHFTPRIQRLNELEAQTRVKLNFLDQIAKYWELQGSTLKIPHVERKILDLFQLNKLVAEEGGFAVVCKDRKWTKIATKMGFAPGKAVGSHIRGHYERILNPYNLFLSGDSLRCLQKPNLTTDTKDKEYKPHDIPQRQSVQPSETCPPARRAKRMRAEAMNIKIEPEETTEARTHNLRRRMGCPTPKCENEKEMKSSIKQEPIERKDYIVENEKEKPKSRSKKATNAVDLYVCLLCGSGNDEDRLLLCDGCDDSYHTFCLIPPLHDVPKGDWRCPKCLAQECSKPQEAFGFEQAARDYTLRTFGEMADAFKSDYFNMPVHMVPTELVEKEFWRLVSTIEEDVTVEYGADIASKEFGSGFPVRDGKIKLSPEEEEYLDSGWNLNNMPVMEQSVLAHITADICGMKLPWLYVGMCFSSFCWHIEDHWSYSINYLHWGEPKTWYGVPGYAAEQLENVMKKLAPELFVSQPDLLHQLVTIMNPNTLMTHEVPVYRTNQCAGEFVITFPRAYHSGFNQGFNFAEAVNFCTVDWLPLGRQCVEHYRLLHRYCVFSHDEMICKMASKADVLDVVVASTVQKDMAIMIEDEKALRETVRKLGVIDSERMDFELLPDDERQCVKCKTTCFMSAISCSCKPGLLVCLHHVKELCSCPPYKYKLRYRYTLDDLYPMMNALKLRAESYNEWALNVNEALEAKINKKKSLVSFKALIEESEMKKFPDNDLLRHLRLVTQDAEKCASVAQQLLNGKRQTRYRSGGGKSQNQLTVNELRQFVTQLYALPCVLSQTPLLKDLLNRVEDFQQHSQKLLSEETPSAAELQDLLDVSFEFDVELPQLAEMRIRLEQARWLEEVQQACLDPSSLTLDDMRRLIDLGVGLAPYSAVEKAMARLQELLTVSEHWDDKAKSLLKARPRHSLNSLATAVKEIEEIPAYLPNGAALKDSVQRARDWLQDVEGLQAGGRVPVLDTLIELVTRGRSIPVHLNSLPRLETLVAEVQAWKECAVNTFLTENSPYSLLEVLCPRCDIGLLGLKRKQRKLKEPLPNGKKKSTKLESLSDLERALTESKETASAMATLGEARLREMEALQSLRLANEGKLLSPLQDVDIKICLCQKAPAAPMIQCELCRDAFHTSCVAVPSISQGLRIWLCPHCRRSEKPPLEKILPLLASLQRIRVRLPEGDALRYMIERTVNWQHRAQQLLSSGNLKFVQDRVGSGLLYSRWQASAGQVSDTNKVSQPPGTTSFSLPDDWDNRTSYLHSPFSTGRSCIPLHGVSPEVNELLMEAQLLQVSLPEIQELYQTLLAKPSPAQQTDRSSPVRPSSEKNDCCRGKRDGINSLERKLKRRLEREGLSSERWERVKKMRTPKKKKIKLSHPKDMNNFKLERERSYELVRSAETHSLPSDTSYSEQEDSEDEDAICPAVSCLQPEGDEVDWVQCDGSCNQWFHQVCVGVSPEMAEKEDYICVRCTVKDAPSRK
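Coupled FDH/NAD⁺ fluorescence readout. KDM5BΔAP 200 nM final; compound titration, 10 min RT preincubation; substrate mix 12.5 µM H3K4me3, 25 µM 2-OG, 50 µM Fe(II), 100 µM ascorbate, 0.25 mM NAD⁺, 0.25 U/mL FDH; ΔRFU over 30 min.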
SNCA expr inhib = SNCA gene expression inhibition; 0.17% of 140,000 active; AID 1671194; Potency, µM (series often up to 57.2 µM), usual class: inhibitors; HEK-293 SNCA-luciferase knock-in, luminescence, 24 h; further: nearly all actives have a fitted effect of over 45% in size
SNCA viab count = cell viability loss counter-screen. Potency, µM (top dose mostly 57.1 µM), usual class: cytotoxic. 0.12% of 150,000 active. HEK-293-SNCA-luc viability, GF-AFC fluorescence, 24 h; further: nearly all actives have a fitted effect of over 30% in size
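HEK-293-SNCA-luc cells (1500/well) plated 24 h, then exposed 24 h to a dilution series; GF-AFC added 30 min at 37C, fluorescence 405/540 nm; normalised to medium-only and DMSO wells, Hill fit.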
Hits are given with their value; 0 = inactive; ? = inconclusive; - = not tested or not shown; [ ] = remark or other dose. Shown are actives, neighbours in structure and some others; about 2.8% of the full set was active somewhere. Unless noted, the call rests on the fitted dose curve; in most records, active means well fitted curve in the direction sought with a large enough effect; inconclusive means small, poorly fitted or top-dose-only effect, or another doubt; inactive means no such curve, though single readings can be large; an effect the other way counts as inactive or inconclusive.

SMILES	IP6K1 inh	KDM5B inhibitor	SNCA expr inhib	SNCA viab count
N#Cc1cccc(-c2n[nH]c3c2CC(=O)N(Cc2ccccn2)C3)c1	0	35µM	0	0
COc1ccc(S(=O)(=O)N2C[C@@H]3C[C@H](C2)c2ccc(-c4ccc(OC(F)(F)F)cc4)c(=O)n2C3)cc1	0	28µM	0	0
CCN(CC)S(=O)(=O)c1ccc2c(c1)N(CC(=O)N1CCN(c3ccc(F)cc3)CC1)C(=O)CO2	0	0	0	?
C[C@@H](NC(=O)c1ccc(Cl)cc1)c1onc(-c2ccc(F)cc2)c1C(=O)O	0	0	0	0
O=C(NCc1nnc2cc(-c3nc(C4CC4)no3)ccn12)c1ccc(Cl)cc1	0	?	0	0
N#CCN(C(=O)c1cc2c(F)cccc2s1)C1CC1	-	0	-	-
CN1CCC2(C1)CN(CC1CC1)c1ccc(C(=O)NCC3CC3)cc12 (stereo unspecified)	0	35µM	0	0
Cc1ccc(C(=O)N[C@H]2CO[C@H]3[C@@H]2OC[C@@H]3Nc2nccc(-c3ccc4c(c3)OCO4)n2)cc1	0	28.2µM	0	0
Brc1ccc(-c2ccnc3nc(-c4cccs4)nn23)cc1	0	7.9µM	0	0
COc1ccc(-c2noc([C@@H]3Cc4nc[nH]c4CN3Cc3ccc(C)cc3)n2)cc1	0	?	?	?
Cc1cc(C)n(CCC(=O)N2CCCC(c3nnnn3-c3ccccc3)C2)n1 (stereo unspecified)	0	-	0	0
CCN1CCC(N2CCC3(CC2)NCCc2c3[nH]c3ccc(OC)cc23)CC1	0	?	0	0[12.5 µM]
Cc1ccc(C(=O)NCc2cccnc2Oc2ccccc2F)c(=O)n1C	0	28µM	0	0
Cc1noc(C)c1C(=O)N1CCCCCCn2c(nnc2-c2ccc(F)cc2)CC1	0	0	0	0
Cc1cn2nc(C(=O)NCc3ccc4c(c3)OCO4)cc2c(N2CCCC2)n1	0	25µM	0	0
CC(C)c1noc(C2CCCN(Cc3ccccc3)CCC(=O)NCC2)n1 (stereo unspecified)	0	0	0	0
O=C(O)CCN1CCN(CCO)CC1	-	0	-	-
COCCCn1c(=O)c(C(=O)N2CCN(C(=O)Nc3ccc(Cl)cc3)CC2)nc2cccnc21	0	-	0	0
Cc1cccc(OC[C@H]2C[C@@H](NC(=O)c3ccccc3)[C@H](O)[C@@H]2O)n1	0	35µM	0	0
Cc1ccc2[nH]c(=O)cc(C(=O)N3CCOC(CCCC(C)C)C3)c2c1 (stereo unspecified)	0	28.2µM	0	0
COc1ccccc1CNc1ncncc1-c1nc(-c2ccccc2)no1	0	32µM	0	0
COc1ccc(-n2cc(-c3ccnc(NCCC4CCCN4C)n3)cn2)cc1 (stereo unspecified)	0	28µM	0	0
CN(C)CCNC(=O)c1ccc2c(c1)C1(CCN(CC3CC3)C1)CN2Cc1ccccc1 (stereo unspecified)	0	35µM	?	0
O=C(C1CC1)N1CCCN(c2nc3ncccc3o2)CC1	0	?	0	0
CC1(C)C2CCC1(C)C(NC(=O)Cc1ccccc1)C2 (stereo unspecified)	-	0	-	-
SMILES	IP6K1 inh	KDM5B inhibitor	SNCA expr inhib	SNCA viab count
Cc1ccc(S(=O)(=O)C=C(c2ccccc2)c2ccccc2)cc1	-	0	-	-
CCNc1cc(N2CCC(CCC(=O)NC3CCCC3)CC2)ncn1	0	0	2.2µM	0
COCCC(=O)N1CCCC(C(=O)N2CCN(c3ccccn3)CC2)CCNC(=O)CC1 (stereo unspecified)	0	28µM	0	0
O=S(=O)(N[C@H]1CO[C@H]2[C@@H]1OC[C@@H]2Nc1nccc(-c2ccc3c(c2)OCO3)n1)c1ccc2ccccc2c1	0	28.2µM	?	0
CCc1ccc(-n2c(=O)c3c4c(sc3n(Cc3ccc(C)cc3)c2=O)CCC4)cc1	0	0	0	0
O=C(NCc1ccccc1F)c1ccc(-c2ccc(N3CCSCC3)nc2)cc1	0	17.8µM	0	0
COc1ccccc1-c1[nH]nc2ncc(-c3cccc(O)c3)nc12	0	35µM	0	0
O=C(NCC(F)(F)F)c1cc(Br)cn2ccnc12	0	35µM	0	0
COc1ccc(-c2nc(SCC(=O)Nc3cccc(C(F)(F)F)c3)n[nH]2)cc1	-	0	-	-
O=C(NCc1ccncc1)c1cc(C2CC2)nc2onc(C3CCCN3)c12 (stereo unspecified)	0	79µM	0	0
COC(=O)c1ccc(/C=C2/SC(=O)N(C(C)C(=O)OC)C2=O)cc1 (stereo unspecified)	-	0	-	-
Cc1ccc(C)c(NC(=O)C2CCCCC2)c1	-	0	-	-
CCOC(=O)CN1CCCC1c1ccc(C(=O)NCCn2ccnc2)s1 (stereo unspecified)	0	28µM	0	0
COC(=O)/C=C/C(=O)N(O)CCCCNCc1ccc(COC(=O)Nc2cccc3ccccc23)cc1	0	-	-	24µM
Cc1cccc(-c2cnc3n[nH]c(-c4ccccc4)c3n2)c1	0	35µM	?	?
O=C(CN1CC2CC(C1)[C@H]1CCCC(=O)N1C2)NCCCc1ccccc1 (stereo partly specified)	0	0	0	0
c1cc(Cn2ccc3c(N4CCOCC4)nc(-c4ccc5cn[nH]c5c4)cc32)ccn1	0	35µM	0	0
CC(=O)N1C[C@@H]2CCCN3CCC[C@@H]([C@H]23)[C@H]1CCCC(=O)NCCCN1CCCCC1	0	25µM	0	0
COc1ccc(CCNC(=O)CSc2nnnn2-c2c(C)cccc2C)cc1OC	-	0	-	-
NC(=O)C1CCCN(CCNc2cc(-c3ccccc3)nc3ccnn23)C1 (stereo unspecified)	0	32µM	0	0
C=C1/C(=C/C=C2\CCC[C@]3(C)[C@@H]([C@H](C)/C=C/C(=O)C4CC4)CC[C@@H]23)C[C@@H](O)C[C@@H]1O	0	-	-	24µM
O=C(CCc1ccc2c(c1)CN(C(=O)c1cccs1)CCO2)NCC1CC1	0	-	0	0
CC(C)C(=O)NCC1CN(Cc2ccccc2)C(=O)c2c(ccnc2-c2ccc(OCC(=O)O)cc2)O1 (stereo unspecified)	0	?	2.8µM	?
Cc1cc(S(=O)(=O)NCCO)ccc1Cl	-	0	-	-
Cc1ccc(S(=O)(=O)NC(CO)C(=O)O)cc1 (stereo unspecified)	-	0	-	-
SMILES	IP6K1 inh	KDM5B inhibitor	SNCA expr inhib	SNCA viab count
COc1cc(C)c2c(c1C)C[C@H](C(C)C(=O)NCc1ccco1)CC2 (stereo partly specified)	0	35.5µM	0	0
Cc1ccc(-c2noc([C@@H]3Cc4nc[nH]c4CN3C(=O)NC(C)C)n2)cc1	0	?	?	0
O=C(Nc1ccc2c(c1)CCC2)N1CCc2c(nc3cc(-c4ccccc4)[nH]n3c2=O)C1	0	11µM	0	0
Cc1ccc(NS(=O)(=O)c2ccc3[nH]c4c(c3c2)CCCCCC4)cc1Cl	0	?	0	0
O=C(Nc1ccc(OC2CCCC2)cc1)c1ccccn1	-	0	-	-
COc1cccc(C(=O)N2CCC3(CC2)CC(N(Cc2ccccc2)C2CC2)CCO3)c1 (stereo unspecified)	0	0	0	0
O=C(NC1CCCCC1)c1ccc2c(c1)sc1nc(-c3ccc(F)cc3)cn12	0	0	0	0
NC(=S)NNC(=O)c1ccccc1C(=O)O	-	0	-	-
